Data published in the supplement of paper PMC10338343.
± gives the standard deviation.

system: EfPiwi piRISC loaded with L1MC piRNA (26 nt); test: pre-steady-state target cleavage rate (min^-1); auxiliary factor: 500 nM Ephydatia muelleri Gtsf1; guide: L1MC piRNA 5'p-UAACUAAAUACUAUGCAAGCUGUAGG; MIWI and MILI are mouse PIWI proteins and EfPiwi is from a freshwater sponge; tags in brackets are library labels; higher = faster piRNA-guided slicing of the target
How it was run: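 Using HEPES–potassium acetate buffer at 33 °C, 1 nM active affinity-purified piRISC with a single synthetic guide was mixed with 0.1 nM transcribed, DNA-blocked target RNA library for 0–8 or 0–960 min, with or without 500 nM GTSF1 partner protein. Uncleaved targets were sequenced and normalised to depth and to weakly complementary targets, and three trials were pooled with k3 capped at 0.0001 min^-1. A burst-and-steady-state fit gave the pre-steady-state cleavage rate.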

With UCCUGGUACAGCUAGCAUAGUAUUUAGAAA as the sequence, how does the “pre-steady-state target cleavage rate” value read?
The value was 0.00319 ± 0.0022.

UCCUGGAUCAGCUUGCAUAGUAUUUUCAAA was tested. Which “pre-steady-state target cleavage rate” value did it give?
Its value is 0.00307 ± 0.0027.

With UCCUGGAACAGCUAUGCAUAGUAUUUAGUUA as the sequence, how does the “pre-steady-state target cleavage rate” value read?
Its value is 0.0102 ± 0.0029.

How did the “pre-steady-state target cleavage rate” value turn out when UCCUGGUACAGCUUGCAUACUAUUUAGUAA was run?
The value was 0.00327 ± 0.0023.

How did the “pre-steady-state target cleavage rate” value turn out when UCCUGGAUGUGCUUGCAUAAUAUUUAGUUA was run?
The value was 0.00327 ± 0.0027.

For UCCUGCUACAGCUUGCAUAGUCUUUAGUUA, which “pre-steady-state target cleavage rate” value is on record?
Its value is 0.00416 ± 0.001.

Which “pre-steady-state target cleavage rate” value does the source give for UCCUCCUUCAGCUUCCAUAGUAUUUAGUUA here?
Its value is 0.00448 ± 0.0019.

For UCCUCGUACAGCUUGCAUAGUAUUUAGAAA, which “pre-steady-state target cleavage rate” value is on record?
The value was 0.00711 ± 0.0033.

UCCUGCUACUCCUUGCAUAGUAUUUACAAA was tested. Which “pre-steady-state target cleavage rate” value did it give?
The value was 0.00249 ± 0.0023.

UCCUGGAUGAGCUUGCAUAGUAUUUACAUA was tested. Which “pre-steady-state target cleavage rate” value did it give?
The value was 0.00323 ± 0.0028.

For UCCUGCUACAGCUUGCAUAGUAUUUAGUA, which “pre-steady-state target cleavage rate” value is on record?
The value was 0.00529 ± 0.0019.

Which “pre-steady-state target cleavage rate” value does the source give for UCCUCCUACAGCUUGCAUAGUAUUUUGUAA here?
The value was 0.0056 ± 0.003.

For UCCUCCUACAGCUUGCAUAGUUAUUAGUUA, which “pre-steady-state target cleavage rate” value is on record?
The value was 0.0094 ± 0.0036.

How did the “pre-steady-state target cleavage rate” value turn out when UCCUGCAUGAGCUUGCAUAGUAUUUACAAA was run?
Its value is 0.00266 ± 0.0017.

How did the “pre-steady-state target cleavage rate” value turn out when UCCUGGAUCAGCAUGCAUAGUAUUUAGAUA was run?
Its value is 0.0044 ± 0.0024.

For UCCUGCUACAGCUUGCAUACUAUUUAGUAA, which “pre-steady-state target cleavage rate” value is on record?
Its value is 0.00476 ± 0.0026.

UCCUGCUACAGCUUGCAUAGUAUUUAGUAUA was tested. Which “pre-steady-state target cleavage rate” value did it give?
The value was 0.00675 ± 0.0019.

For UCCUGGAACAGCUUGCAUAGUAUUUUGAUA, which “pre-steady-state target cleavage rate” value is on record?
Its value is 0.00265 ± 0.0024.

With UCCUCCUACAGCUUGCAUAGUAUUAAGAAA as the sequence, how does the “pre-steady-state target cleavage rate” value read?
The value was 0.0051 ± 0.0031.

UCCUGGUACUCCUUGCAUAGUAUUUAGUAA was tested. Which “pre-steady-state target cleavage rate” value did it give?
The value was 0.00302 ± 0.002.

Which “pre-steady-state target cleavage rate” value does the source give for UCCUCCUACAGCUUGGAUAGAAUUUAGUUA here?
The value was 0.00574 ± 0.0016.

UCCUGGUACAGCUUGCAUAGUAUAUAGUAA was tested. Which “pre-steady-state target cleavage rate” value did it give?
Its value is 0.00335 ± 0.0022.

For UCCUGGAACAGCAUCCAUAGUAUUUAGUUA, which “pre-steady-state target cleavage rate” value is on record?
The value was 0.0025 ± 0.0021.

With UCCUGGAACAGCUUGCAUAGUAUUUUGUUA as the sequence, how does the “pre-steady-state target cleavage rate” value read?
Its value is 0.00368 ± 0.0018.

How did the “pre-steady-state target cleavage rate” value turn out when UCCUCCUAGAGCUUGCAUAGUAUUUUGUUA was run?
Its value is 0.006 ± 0.0024.

How did the “pre-steady-state target cleavage rate” value turn out when UCCUCCUUCAGCUUGCAUAGUAUUUACAAA was run?
Its value is 0.00379 ± 0.0027.

How did the “pre-steady-state target cleavage rate” value turn out when UCCUGGUUCAGCUUGCAUAGUAUUUAGAAA was run?
Its value is 0.00471 ± 0.003.

UCCUCCUACAGCUUGCAUAGUAUAAUGAAA was tested. Which “pre-steady-state target cleavage rate” value did it give?
Its value is 0.00235 ± 0.0022.

For UCCUGGAACAGCUUGCAUAGUAUUUAAUUA, which “pre-steady-state target cleavage rate” value is on record?
The value was 0.00345 ± 0.0024.

Which “pre-steady-state target cleavage rate” value does the source give for UCCUGGUACAGCUUGCUUAGUAUUUAGAAA here?
The value was 0.00224 ± 0.002.

With UCCUCCUUCAGCUUGCAUAGAAUUUAGUUA as the sequence, how does the “pre-steady-state target cleavage rate” value read?
The value was 0.00469 ± 0.0021.

For UCCUGGUACACCUUGCAUAGUAUUUAGAAA, which “pre-steady-state target cleavage rate” value is on record?
The value was 0.0037 ± 0.0035.

How did the “pre-steady-state target cleavage rate” value turn out when UCCUGGAUCUGCUUCCAUAGUAUUUAGUUA was run?
Its value is 0.00326 ± 0.0022.

UCCUGCUACAGCUUGCAUAGUAUUUACAAA was tested. Which “pre-steady-state target cleavage rate” value did it give?
Its value is 0.00255 ± 0.0022.

Which “pre-steady-state target cleavage rate” value does the source give for UCCUGGUACAGCUUGCAUAGUAUUUACAUA here?
Its value is 0.0038 ± 0.0029.

UCCUGGAUCAGCUUGCUUAGUUUUUAGUUA was tested. Which “pre-steady-state target cleavage rate” value did it give?
Its value is 0.00518 ± 0.0042.

UCCUGCUUCAGCUUCCAUAGUAUUUAGUUA was tested. Which “pre-steady-state target cleavage rate” value did it give?
Its value is 0.00322 ± 0.0013.

For UCCUCCUACAGCAAGCAUAGUAUUUAGAAA, which “pre-steady-state target cleavage rate” value is on record?
Its value is 0.00443 ± 0.0036.

With UCCUGGAACAGCUUGCGAUAGUAUUUAGUUA as the sequence, how does the “pre-steady-state target cleavage rate” value read?
The value was 0.00523 ± 0.0018.
